In PubChem BioAssay:
Activity calls are given as the source filed them.

How the values were obtained:
[1] = compound effects on lung adenocarcinoma cell viability – A549, calcein-AM fluorescence, 48 h, basal, profiling panel (AID 1162); details: higher = more signal
[2] = compound effects on differentiated 3T3-L1 adipocyte viability – cell-based, 3T3-L1 adipocytes, calcein-AM fluorescence, 48 h, basal, profiling panel (AID 1163); details: 3T3-L1 adipocytes viability, higher = more signal
[3] = compound effects on hepatocellular carcinoma cell viability – HepG2, calcein-AM fluorescence, 48 h, basal, profiling panel (AID 1164); details: higher = more signal
[4] = compound effects on multiple myeloma cell viability – MM1S, calcein-AM fluorescence, 48 h, basal, profiling panel (AID 1165); details: higher = more signal;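 also: viability of MM1S multiple myeloma cells under basal unstimulated conditions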
[5] = calcein-AM signal in unstimulated myeloma cells – cell-based, calcein-AM fluorescence, 48 h, PK04 Diversity Set, profiling panel (AID 1166); details: RPMI8226 myeloma viability, higher = more signal;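 also: cells grown under basal conditions without added stimulus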
[6] = JC-1 mitochondrial signal, unstimulated HepG2 cells – cell-based, JC-1 fluorescence, 24 h, 100 nL compound, profiling panel (AID 1167); details: HepG2 mitochondrial potential, higher = more signal
[7] = JC-1 mitochondrial signal, unstimulated adipocytes – cell-based, JC-1 fluorescence, 3T3-L1 adipocytes, 24 h, 100 nL compound, profiling panel (AID 1168); details: JC-1 mitochondrial fluorescence, higher = more signal, called active from +8 up or from −8 down
[8] = JC-1 mitochondrial signal, unstimulated myeloma cells – cell-based, JC-1 fluorescence, RPMI8226, 24 h, 100 nL compound, profiling panel (AID 1169); details: JC-1 mitochondrial potential fluorescence, higher = more signal
[9] = JC-1 mitochondrial signal, unstimulated MM1S myeloma – cell-based, JC-1 fluorescence, 24 h, 100 nL compound, profiling panel (AID 1170); details: MM1S mitochondrial potential, higher = more signal
[10] = resazurin metabolic signal in A549 cells – cell-based, resazurin fluorescence, 24 h, PK04 Diversity Set, profiling panel (AID 1171); details: A549 viability, higher = more signal, called active from +8 up or from −8 down
Also: test concentration not given here.

SMILES	z-score [1]	z-score [2]	z-score [3]	z-score [4]	z-score [5]	z-score [6]	z-score [7]	z-score [8]	z-score [9]	z-score [10]
COC(=O)[C@@]1(Cc2ccc(OC)cc2)[C@H]2c3cc(C(=O)N4CCCC4)n(Cc4ccccn4)c3C[C@H]2CN1C(=O)c1ccccc1	-0.87	0.588	-0.379	-1.9	-0.676	1.85	-0.85 (inactive)	0.556	0.208	-0.823 (inactive)
CCCCCCCCCCC(O)C1C=CC2C(=O)N(Cc3ccccc3)C(=O)C2N1n1cnnc1 (stereo not given)	-0.509	0.381	-0.324	-0.514	-0.921	0.015	-1.51 (inactive)	-0.0408	-0.979	-0.929 (inactive)
Cc1cc(C)c(C(O)C2C=CC3C(=O)N(c4ccccc4)C(=O)C3N2Nc2ccc(C#N)cc2)c(C)c1 (stereo not given)	0.0841	-1.06	1.33	-0.448	-0.127	-1.71	-1.51 (inactive)	0.211	-0.308	0.0763 (inactive)
COc1ccc(C#Cc2ccc3c(c2)[C@]2(C(=O)N3)[C@H](C(=O)NC[C@H](O)c3ccccc3)[C@H]3C(=O)O[C@H](c4ccccc4)[C@H](c4ccccc4)N3[C@@H]2c2ccc(OCCO)cc2)cc1	0.415	1.17	-0.425	-1.82	-1.07	-1.51	2.53 (inactive)	-1.04	-0.733	-0.171 (inactive)
CC(C)c1ccc(NN2C(C(O)c3cccc(O)c3)C=CC3C(=O)N(c4ccccc4)C(=O)C32)cc1 (stereo not given)	-1.09	-0.35	-0.753	-0.26	-0.237	-1.85	-0.948 (inactive)	-0.554	-0.749	0.403 (inactive)
COc1ccc([Si](C)(C)[C@@H]2[C@@H](CCn3cc([C@H](O)c4ccccc4)nn3)O[C@]3(C(=O)N(Cc4ccc(N5C(=O)c6cccc7cccc5c67)cc4)c4ccccc43)[C@H]2C)cc1	-0.725	1.91	-0.394	-0.709	-1.77	2.05	0.43 (inactive)	-0.964	0.209	-1.92 (inactive)
COc1ccc([Si](C)(C)[C@@H]2[C@@H](CC(=O)N(CCO)Cc3ccccc3)O[C@]3(C(=O)N(C)c4ccccc43)[C@H]2C)cc1	-0.664	0.349	-1.58	-2.68	-3.74	-0.494	-1.44 (inactive)	-1.12	-0.319	-1.78 (inactive)
CC(C)c1ccc(NN2C(C(O)c3c(F)cccc3Cl)C=CC3C(=O)N(c4ccccc4)C(=O)C32)cc1 (stereo not given)	-0.755	0.205	-0.314	-0.414	-1.32	-2.03	-2.25 (inactive)	-0.738	0.584	-1.71 (inactive)
O=C1O[C@@H](c2ccccc2)[C@@H](c2ccccc2)N2[C@@H](c3ccc(OCCO)cc3)[C@]3(C(=O)Nc4ccc(C#CC5=CCCCC5)cc43)[C@@H](C(=O)O)[C@H]12	1.09	0.771	-0.128	-3.21	-4.57	-4.12	-4.9 (inactive)	-0.946	-1.42	0.872 (inactive)
COc1ccc(C#Cc2ccc3c(c2)[C@]2(C(=O)N3)[C@H](C(=O)NC[C@H](O)c3ccccc3)[C@H]3C(=O)O[C@H](c4ccccc4)[C@H](c4ccccc4)N3[C@@H]2c2ccccc2OCCO)cc1	-1.86	0.0393	-3.16	-3.35	-3.4	-2.27	2.97 (inactive)	-0.865	-1.7	-1.58 (inactive)
COCCOC(=O)N1C(=O)[C@@]2(c3cc(C#CCCO)ccc31)[C@H](c1ccccc1OCCO)N1[C@H](c3ccccc3)[C@H](c3ccccc3)OC(=O)[C@H]1[C@@H]2C(=O)N1CCN(c2ncccn2)CC1	-0.442	-0.692	0.0682	-0.448	-0.0718	0.609	0.188 (inactive)	-0.0523	-1.1	-0.467 (inactive)
C=CC[C@@]1(C(=O)O)N=C(c2ccc(OCCCO)cc2)O[C@@H]1c1ccccc1N=[N+]=[N-]	0.179	-0.76	0.47	-0.756	-0.577	-1.95	-0.366 (inactive)	-0.919	-0.947	-0.514 (inactive)
CC(=O)C1=CCC(c2ccccc2)N(S(=O)(=O)c2ccc(C)cc2)C1 (stereo not given)	-0.346	0.0159	-0.727	-0.0171	-1.08	-0.602	-1.35 (inactive)	0.697	0.329	0.183 (inactive)
CN1C(=O)C2C(C1=O)C1C=C(CCCO)C2C(c2cccs2)N1C (stereo not given)	0.0141	-0.388	0.174	1.59	0.664	0.699	0.617 (inactive)	0.257	-0.852	-0.396 (inactive)
C=CCOC(=O)[C@H]1[C@@H]2C(=O)O[C@@H](c3ccccc3)[C@@H](c3ccccc3)N2[C@@H](c2ccc(OCCOC(=O)[C@@H]3C[C@@H]4C(=O)N5CCC[C@H]5C(=O)N4[C@@H]3c3ccc(O)cc3)cc2)[C@]12C(=O)Nc1ccccc12	0.924	0.038	-0.139	0.603	0.876	-1.42	1.74 (inactive)	-0.212	-0.786	0.362 (inactive)
CCCCCN1CC=CC23O[C@@H]4/C=C\CCC(C)OC(=O)C4[C@H]2C(=O)N(CCCCCO)[C@@H]3C1=O (stereo not given in full)	-0.213	1.56	0.167	0.599	-0.0704	-0.356	0.637 (inactive)	-0.982	-0.617	0.475 (inactive)
CS(=O)(=O)CCOC(=O)C1=CC(CCCO)=CC(c2cccs2)N(Cc2cc3c(cc2Br)OCO3)C=C1C(=O)OCCS(C)(=O)=O (stereo not given)	1.55	0.46	0.392	-0.121	0.377	1.09	0.252 (inactive)	-0.308	-0.579	0.885 (inactive)
Cc1ccc(F)cc1S(=O)(=O)N[C@@H]1CCN(Cc2ccc(-c3ccccc3)cc2)C1	-1.8	-1.3	-4.73	-3.15	-4.09	-1.82	-0.516 (inactive)	-0.69	-2.99	-0.464 (inactive)
COC(=O)C(CC#Cc1ccc2c(c1)[C@]1(C(=O)N2)[C@H](c2ccc(OCCO)cc2)N2[C@H](c3ccccc3)[C@H](c3ccccc3)OC(=O)[C@H]2[C@@H]1C(=O)NC[C@H](O)c1ccccc1)C(=O)OC	0.876	1.04	1.31	-1.67	-1.2	-1.13	0.833 (inactive)	-1.29	-1.35	0.795 (inactive)
O=c1cccc(C=Cc2ccccc2)o1	-0.523	-0.601	0.645	-0.571	-0.743	0.053	0.355 (inactive)	0.629	-0.969	0.261 (inactive)
O=C1C[C@]2(c3ccc([N+](=O)[O-])cc3)C(=O)N(CC(F)(F)F)c3cc(CO)ccc3[C@H]2N1CC12CC3CC(CC(C3)C1)C2	0.831	-0.425	0.655	0.489	0.0342	0.91	-1.2 (inactive)	0.308	-0.964	-0.399 (inactive)
COc1ccc(C#Cc2ccc3c(c2)[C@]2(C(=O)N3)[C@H](c3ccc(O)cc3)N3[C@H](c4ccccc4)[C@H](c4ccccc4)OC(=O)[C@H]3[C@@H]2C(=O)NC[C@H](O)c2ccccc2)cc1	-1.1	0.72	-0.513	-3	-4.58	-1.8	1.94 (inactive)	-1.12	-1.3	-0.475 (inactive)
CCCCC=C[C@@H](NC(=O)c1ccco1)c1ccccc1	-1.08	-0.872	0.264	-0.499	-1.16	0.989	0.0899 (inactive)	0.112	-1.05	0.335 (inactive)
[N-]=[N+]=NCc1ccccc1[C@H]1OC(c2ccc(OCCCO)cc2)=N[C@@]1(CCS(=O)(=O)c1ccccc1)C(=O)N1CCOCC1	1.91	0.831	1.01	-0.921	0.695	-1.05	0.455 (inactive)	-0.507	-0.877	0.388 (inactive)
C=CC[C@@H](OC(=O)Nc1ccc(OC)cc1)c1ccc(O)c2ccccc12	-0.28	0.316	-2	-2.96	-4.3	-3.28	-1.55 (inactive)	-0.992	-2.18	-0.67 (inactive)
CC(C)Cc1ccc(CN2CC[C@@H](NS(=O)(=O)c3ccccc3)C2)cc1	-0.977	-0.568	-1.63	-3.18	-3.72	-1.13	0.787 (inactive)	-0.414	-2.29	-0.235 (inactive)
Cc1ccc(S[C@]2(C(=O)O)CC(=O)N(C3Cc4ccccc4C3)[C@@H]2c2ccc(CO)cc2I)cc1	0.214	0.278	-0.671	-2.95	-2.88	0.0324	-0.939 (inactive)	-0.137	-0.717	0.477 (inactive)
[N-]=[N+]=NCc1ccccc1C[C@]1(C(=O)NCCN2CCOCC2)N=C(c2ccc(OCCCO)cc2)O[C@H]1c1ccccc1N=[N+]=[N-]	-0.872	0.233	-1.61	-1.68	-0.806	0.815	0.707 (inactive)	-1.02	-1.16	-0.901 (inactive)
COc1ccc(C(O)C2C=CC3C(=O)N(c4ccccc4)C(=O)C3N2Nc2ccc([N+](=O)[O-])cc2)cc1OCc1ccccc1 (stereo not given)	-0.805	-0.64	-1.09	0.324	-0.378	-0.608	-1.46 (inactive)	-0.215	-0.693	0.317 (inactive)
NCCCCCNC(=O)[C@H]1C[C@H]2C(=O)NCC(=O)N2[C@H]1c1cccc(OCCO)c1	1.5	0.118	0.79	0.892	0.857	0.538	1.18 (inactive)	-0.164	-0.158	0.547 (inactive)
